Screens (PubChem BioAssay)
HCMV antiviral = human cytomegalovirus inhibition | activity change, negative = inhibition, % at 57.5 µM | AID 1259415 | actives 4.5% (n = 410,000) | HFF cells, HCMV-luciferase reporter, 72 h; hits give low values; in the data active = activity change below about -60%; inconclusive = no clear call, values can overlap the other calls; inactive = above about -39%; note: % is set by controls: 0 for no effect and ±100 for the full control effect
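Cell-based, HFFs, 1000 cells/well, 16 h 37C; cpds in DMSO + HCMV-luc, MOI 1 PFU/cell; 72 h 37C; OneGlo luminescence after 5 min RT; norm. to buffer vs Salinomycin 10uM.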
HCV inh = HCV inhibition. AID 651820. Huh7.5.1 HCVcc-Cre infection, luciferase reporter, 44 h. Potency, µM (series often up to 41.8 µM), for inactives: top-dose activity change, negative = inhibition, usual class: inhibitors. actives 3.4% (n = 340,000); active = well fitted inhibition curve with a large enough effect; inconclusive = small, poorly fitted or top-dose-only effect, or another doubt; inactive = no such curve, though single readings can be large or run the other way; note: potency is the fitted concentration of half-maximal effect; % is set by controls: 0 for no effect and ±100 for the full control effect
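Cells seeded at 1,000/well and cultured 4 h, then compounds added followed by HCVcc-Cre virus (~0.5 moi). After 44 h further culture, luciferase substrate was added, plates held 15 min at room temperature, and luminescence read for 15 sec.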
FMDV inh = blocks foot and mouth disease virus; FMDV antiviral cell-based qHTS; AID 1159524; Potency, µM (top dose mostly 57.9 µM), without a hit: at the top dose activity change, negative = inhibition, most hits filed as inhibitors; actives 1.2% (n = 410,000); calls by dose curve; tested in HEK293T cells; note: read-out not given here; potency is the fitted concentration of half-maximal effect; % is set by controls: 0 for no effect and ±100 for the full control effect; nearly all actives have a fitted effect of over 45% in size
MARV entry inh = Marburg virus entry inhibition. Marburg virus pseudotyped entry inhibition, cell reporter. Potency, µM (series often up to 37.8 µM), for the others: top-dose activity change, negative = inhibition, actives largely listed as inhibitors. actives 1.8% (n = 300,000); calls by dose curve; tested in HEK293 cells; note: potency is the fitted concentration of half-maximal effect; % is set by controls: 0 for no effect and ±100 for the full control effect
SARS PLP yeast = blocks SARS-CoV papain-like protease in a yeast assay. actives 0.19% (n = 330,000). Potency, µM (top dose mostly 32.9 µM), for inactives: top-dose activity, positive = growth rescue, actives largely listed as activators. S. cerevisiae expressing SARS-CoV PLpro, growth rescue; calls by dose curve; note: potency is the fitted concentration of half-maximal effect; 0% is about no effect; nearly all actives have a fitted effect of over 55% in size
Lassa entry inh = blocks Lassa virus binding to or entry into cells; AID 540256; Lassa virus pseudotype entry inhibition, cell reporter; Potency, µM (series often up to 37.9 µM), inactives show at the top dose activity change, negative = inhibition, most hits filed as inhibitors; actives 1.2% (n = 300,000); calls by dose curve; tested in HEK293 cells; note: potency is the fitted concentration of half-maximal effect; % is set by controls: 0 for no effect and ±100 for the full control effect; nearly all actives have a fitted effect of over 50% in size
* = called active by the depositor; ? = inconclusive; . = no result shown; + = active, no number; ! = not confirmed by another sample; [ ] = remark or other dose. This is a sample that favours compounds with a hit; in the whole collection about 8% have one here.

SMILES | HCMV antiviral | HCV inh | FMDV inh | MARV entry inh | SARS PLP yeast | Lassa entry inh
O=C(COc1ccccc1-c1nc(-c2ccccc2)no1)Nc1cccc([N+](=O)[O-])c1 | 12 | . | -13% | -7%[46.1 µM] | . | -3%[46.1 µM]
CCOC(=O)N1CCN(C(=O)CSc2nnc(-c3cc(OC)ccc3OC)o2)CC1 | 11 | 10µM*! | ? | ? | -22% | -8%
COC(=O)c1ccc(NC(=O)COc2ccc(C3C(C#N)=C(N)Oc4c3ccc3ccccc43)cc2OC)cc1 (stereo not given) | 17 | ? | -6% | -27% | 0% | ?
Cc1cc(C)c2c(n1)sc1c(=O)n(-c3cc(Cl)ccc3C)nnc12 | -60* | . | -18% | 10%[46.1 µM] | . | 11%[46.1 µM]
CCOC(=O)c1c(NC(=O)C(c2ccccc2)c2ccccc2)sc2c1C1CCN2CC1 | -65* | ? | -18% | -76% | -9% | ?
O=C(COc1cccc2ccccc12)N/N=C/c1ccc(Sc2nc3ccccc3s2)o1 | 66 | ? | -9% | -30% | -1% | -28%
CCOc1cccc2sc(N(CCCN(C)C)C(=O)c3ccc(S(=O)(=O)N(CC)Cc4ccccc4)cc3)nc12 | ? | ? | -25% | ? | -1% | ?
O=C(O)c1cccc(COc2ccc(CO)cc2Cl)c1 | 24 | 0% | . | ? | 3% | 0.29µM*
CCc1c(-c2ccccc2)nc2ccccc2c1C(=O)NCc1ccc(C)cc1 | -17 | . | -27% | . | . | -19%[46.1 µM]
O=C(CN1C(=O)COc2ccccc21)NCCCN1CCCC1 | + | -10% | -16% | . | -7% | .
Cc1cc(C(=O)Nc2ccccc2-c2nc(CNC(=O)c3cscn3)c(C)o2)c(C)o1 | . | . | 32% | . | . | .
CC(C)(C)NC(=O)c1csc(C(O)c2ccc(C(C)(C)C)cc2)n1 (stereo not given) | -96* | . | . | . | . | .
Cc1cc(C)cc(NC(=O)CSc2oc(-c3ccco3)nc2S(=O)(=O)c2ccccc2)c1 | 2 | . | -27% | -26%[46.1 µM] | . | ?
CC1C=C2OC(N)=C(C#N)C(c3ccncc3)C2C(=O)N1CCN(C)C (stereo not given) | . | . | . | 1% | . | .
O=C(NCC(c1cccnc1)N1CCN(Cc2ccccc2)CC1)C(=O)Nc1cccc(F)c1 (stereo not given) | 17 | . | 3% | . | . | ?
CCC(=NCCOc1ccc(Cl)cc1)c1c(O)n(C)c(=O)n(C)c1=O | ? | 14% | 25µM* | -24% | -9% | 2%
Cc1cc(O)cc2c1C1CCC3(C)C(=O)CCC3C1C=C2 (stereo not given) | -97* | -17% | 22% | ? | . | 2%[46.1 µM]
CCC(=O)Nc1cc(ON=C(C)C)cc([N+](=O)[O-])c1 | 6 | ? | -24% | ? | -33% | 2%
O=C(NCCN1CCOCC1)c1ccc(Cl)c(Cl)c1 | 28 | 9% | -6% | 30%[46.1 µM] | 1% | -8%[46.1 µM]
COC(=O)CNC(c1ccccc1)c1cc(Cl)ccc1NC(=O)c1cccc(Cl)c1 (stereo not given) | 31 | -25% | 0% | 10µM* | -28% | 9%
Cc1ccc2c(CC(=O)NCc3ccccc3)coc2c1C | 14 | . | -4% | ? | . | -22%[46.1 µM]
CCC(=O)Nc1nc(CC(=O)Nc2ccccc2OC)cs1 | 15 | 2% | -20% | 3% | -2% | -1%
O=C(NCCCSc1ccccc1)c1cc(Cl)ccc1O | -84* | ? | -3% | . | 2% | .
O=c1c2cn[nH]c2nc(SCc2ccc3c(c2)OCCO3)n1-c1ccccc1 | -37 | ? | 25µM* | ? | -4% | ?
CC(C)[C@@H](OCc1ccccc1)[C@H](C)C=NOC[C@@H](O)[C@H]1O[C@@H]2OC(C)(C)O[C@H]2[C@@H]1O | . | . | . | -5%[14.2 µM] | . | 0%[14.3 µM]
SMILES | HCMV antiviral | HCV inh | FMDV inh | MARV entry inh | SARS PLP yeast | Lassa entry inh
O=C(Nc1ccc([N+](=O)[O-])cn1)c1cc(-c2cccc(Cl)c2)nc2ccccc12 | 18 | 2% | -22% | -9% | 7% | 12%
Cc1ccccc1NC(=O)Cn1c(=O)n(Cc2ccc3c(c2)OCO3)c(=O)c2oc3ccccc3c21 | -16 | . | 20% | . | . | 5%[46.1 µM]
CCCCOC(=O)CSC1=C(C#N)[C@H](c2ccc3c(c2)OCO3)CC(=O)N1 | . | . | . | 7% | . | .
Cc1ccc(C2c3[nH]c4ccccc4c3CCN2C(=O)CCC2CCCC2)cc1 (stereo not given) | -93* | . | -29% | . | . | ?
CN(C)S(=O)(=O)c1cccc(NC(=O)c2ccc(COc3ccccc3)cc2)c1 | . | 10µM* | 25µM* | 8.9µM* | -6% | ?
O=C(NCc1ccccc1Br)c1cnc2sc(N3CCCCCC3)nn2c1=O | ? | . | ? | . | . | -2%[46.1 µM]
CCOC(=O)Cn1c(S(=O)(=O)Cc2ccc(Cl)cc2)nc(-c2ccccc2)c1-c1ccccc1 | ? | 35µM* | -18% | ? | -1% | ?
CCc1ccc2[nH]c(=O)c(CN(CCN(C)C)C(=O)Nc3ccccc3OC)cc2c1 | -13 | -6% | -5% | -24% | 1% | -13%
CCN(Cc1ccccc1)C(=O)Cn1c(=O)n(-c2ccccc2)c(=O)c2c1c1cc(C)ccc1n2C | -16 | . | ? | . | . | 6%[46.1 µM]
COc1ccc2[nH]c(=O)c(CN(Cc3ccco3)C(c3nnnn3Cc3ccccc3)C(C)C)cc2c1 (stereo not given) | -98* | ? | ? | 13µM* | -3% | ?
O=C(CNC(=O)c1cccc(F)c1)N/N=C/c1cc(Br)ccc1OC(=O)/C=C/c1ccco1 | -101* | 7.9µM* | -16% | 18µM* | -25% | ?
CCCN(CCC)CCNC(=O)c1cc2c(-c3ccc(Cl)cc3)nn(C)c2s1 | ? | 8.9µM* | ? | 4µM* | -4% | 1%[46.1 µM]
CCOC(=O)C1CCN(C(=O)C2CCN(c3nn4c(=O)cc(C)nc4s3)CC2)CC1 | 23 | 5% | -11% | . | 3% | .
Cc1cccc(C)c1OCC(=O)Nc1cccc(S(=O)(=O)N2CCCCCC2)c1 | 18 | . | -14% | . | . | .
CCOc1ccc(OCc2ccc(C(=O)NC(C)C)o2)cc1 | 26 | ? | -3% | . | -1% | .
Nc1ccc(-c2ccc3ccccc3n2)cc1 | . | . | . | 6.3µM* | . | ?
CC(=O)N1c2ccc(S(=O)(=O)NCC3CCC(C(=O)Nc4cccc(C)n4)CC3)cc2CC1C (stereo not given) | -71* | ? | 22µM* | ? | 13% | ?
CCC(C(=O)Nc1cc(F)ccc1F)n1nc(C)c2c(C)n(-c3ccc(C)cc3)nc2c1=O (stereo not given) | -95* | 8.9µM* | ? | . | 1% | -7%[46.1 µM]
Cc1ccc(NC(=O)N2CC3CCCN3c3ccccc32)c(C)c1 (stereo not given) | 9 | . | -19% | . | . | -9%[46.1 µM]
COc1cccc(C(=O)Nc2cccc(NC(=O)c3ccccc3Cl)c2)c1 | -97* | -18% | -9% | . | -3% | .
CC(CCc1ccccc1)NC(=O)COC(=O)c1ccc(NC(N)=O)cc1 (stereo not given) | -71* | -13% | -23% | . | 1% | .
CCN(CC)CCCNC(=O)Cc1csc2nc(-c3ccc(Cl)cc3)cn12 | -7 | . | 26% | . | . | 15%[46.1 µM]
COCc1ccc(C(=O)Nc2cccc(S(=O)(=O)N(C)c3ccccc3)c2)cc1 | -96* | 22µM* | ? | ? | -3% | ?
O=C(CSc1nc(=O)[nH]c2c1CCC2)NCc1ccc(F)cc1 | 9 | . | -12% | . | . | 8%[46.1 µM]
